{
  "source": "the supplement of paper PMC10338343",
  "key": {"[1]": {"tested_on": "MILI (PIWIL2) piRISC loaded with L1MC piRNA (26 nt)", "assay": "pre-steady-state target cleavage rate (min^-1); guide: L1MC piRNA 5'p-UAACUAAAUACUAUGCAAGCUGUAGG; higher = faster piRNA-guided slicing of the target", "how_it_was_run": "(§1)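 For Cleave-'n-Seq, a transcribed, DNA-blocked target RNA library […] met 1 nM active affinity-purified piRISC with one synthetic guide at 33 °C for 0–8 or 0–960 min in HEPES–potassium acetate buffer, with or without 500 nM GTSF1 partner protein. Uncleaved targets were sequenced and normalised to depth and weakly complementary targets, with three trials pooled and k3 capped at 0.0001 min^-1. A burst-and-steady-state fit supplied the pre-steady-state cleavage rate.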"}, "[2]": {"tested_on": "EfPiwi piRISC loaded with L1MC piRNA (26 nt)", "assay": "pre-steady-state target cleavage rate (min^-1); auxiliary factor: 500 nM Ephydatia muelleri Gtsf1; guide: L1MC piRNA 5'p-UAACUAAAUACUAUGCAAGCUGUAGG; MIWI and MILI are mouse PIWI proteins and EfPiwi is from a freshwater sponge; tags in brackets are library labels; higher = faster piRNA-guided slicing of the target", "how_it_was_run": "as §1"}, "[3]": {"conditions": "auxiliary factor: 500 nM mouse GTSF1"}, "[4]": {"conditions": "auxiliary factor: none (no GTSF1)"}},
  "note": "± gives the standard deviation.",
  "data": [
    {"sequence": "UCCUGGAUGUCGAUUGCAUAGUAUUUAGUUA", "values": [
      {"measurement": "pre-steady-state target cleavage rate", "setting": "[1]; [3]", "value": "0.09 ± 0.012"},
      {"measurement": "pre-steady-state target cleavage rate", "setting": "[1]; [4]", "value": "0.00748 ± 0.0024"},
      {"measurement": "pre-steady-state target cleavage rate", "setting": "[2]", "value": "0.00712 ± 0.0027"}
    ]},
    {"sequence": "UCCUGGAUCAGCUUGCAUAGUAUUUUGUUA", "values": [
      {"measurement": "pre-steady-state target cleavage rate", "setting": "[1]; [3]", "value": "0.144 ± 0.019"},
      {"measurement": "pre-steady-state target cleavage rate", "setting": "[1]; [4]", "value": "0.00819 ± 0.0028"},
      {"measurement": "pre-steady-state target cleavage rate", "setting": "[2]", "value": "0.0125 ± 0.0042"}
    ]},
    {"sequence": "UCCUGGUACAGCUAGCAUAGUAUUUAGUAA", "values": [
      {"measurement": "pre-steady-state target cleavage rate", "setting": "[1]; [3]", "value": "0.201 ± 0.022"},
      {"measurement": "pre-steady-state target cleavage rate", "setting": "[1]; [4]", "value": "0.00371 ± 0.0023"},
      {"measurement": "pre-steady-state target cleavage rate", "setting": "[2]", "value": "0.00365 ± 0.0021"}
    ]},
    {"sequence": "UCCUGGUACAGCUUGCAAAGUAAUUAGUUA", "values": [
      {"measurement": "pre-steady-state target cleavage rate", "setting": "[1]; [3]", "value": "0.207 ± 0.03"},
      {"measurement": "pre-steady-state target cleavage rate", "setting": "[1]; [4]", "value": "0.00414 ± 0.0027"},
      {"measurement": "pre-steady-state target cleavage rate", "setting": "[2]", "value": "0.00305 ± 0.0021"}
    ]},
    {"sequence": "UCCUGGAACGCUUGCAUAGUAUUUAGUUA", "values": [
      {"measurement": "pre-steady-state target cleavage rate", "setting": "[1]; [3]", "value": "0.239 ± 0.015"},
      {"measurement": "pre-steady-state target cleavage rate", "setting": "[1]; [4]", "value": "0.00644 ± 0.0019"},
      {"measurement": "pre-steady-state target cleavage rate", "setting": "[2]", "value": "0.0259 ± 0.0076"}
    ]},
    {"sequence": "UCCUCCUACAGCUUGCGUAGUAUUUAGUUA", "values": [
      {"measurement": "pre-steady-state target cleavage rate", "setting": "[1]; [3]", "value": "0.28 ± 0.015"},
      {"measurement": "pre-steady-state target cleavage rate", "setting": "[1]; [4]", "value": "0.0113 ± 0.003"},
      {"measurement": "pre-steady-state target cleavage rate", "setting": "[2]", "value": "0.031 ± 0.011"}
    ]},
    {"sequence": "UCCUGGAUGUCGUUGCAUAGUAUUUAGUUA [g2:g18:cont:t1A]", "values": [
      {"measurement": "pre-steady-state target cleavage rate", "setting": "[1]; [3]", "value": "0.164 ± 0.013"},
      {"measurement": "pre-steady-state target cleavage rate", "setting": "[1]; [4]", "value": "0.0106 ± 0.0029"},
      {"measurement": "pre-steady-state target cleavage rate", "setting": "[2]", "value": "0.00621 ± 0.0026"}
    ]},
    {"sequence": "UCCUGGAACAGCUUGCAUAGAAUUUAGUUA", "values": [
      {"measurement": "pre-steady-state target cleavage rate", "setting": "[1]; [3]", "value": "0.0554 ± 0.01"},
      {"measurement": "pre-steady-state target cleavage rate", "setting": "[1]; [4]", "value": "0.00299 ± 0.0027"},
      {"measurement": "pre-steady-state target cleavage rate", "setting": "[2]", "value": "0.0051 ± 0.0017"}
    ]},
    {"sequence": "UCCUGGAACAGCUUGCAUAGUAUAUUAGUUA", "values": [
      {"measurement": "pre-steady-state target cleavage rate", "setting": "[1]; [3]", "value": "0.247 ± 0.019"},
      {"measurement": "pre-steady-state target cleavage rate", "setting": "[1]; [4]", "value": "0.00778 ± 0.0024"},
      {"measurement": "pre-steady-state target cleavage rate", "setting": "[2]", "value": "0.0104 ± 0.0043"}
    ]},
    {"sequence": "UCCUGGAUGAGCUUGCAUAGUAUUUCAGUUA", "values": [
      {"measurement": "pre-steady-state target cleavage rate", "setting": "[1]; [3]", "value": "0.207 ± 0.048"},
      {"measurement": "pre-steady-state target cleavage rate", "setting": "[1]; [4]", "value": "0.00415 ± 0.0028"},
      {"measurement": "pre-steady-state target cleavage rate", "setting": "[2]", "value": "0.00264 ± 0.0023"}
    ]},
    {"sequence": "UCCUCCAACAGCUUGCAUAGUUUUUAGUUA", "values": [
      {"measurement": "pre-steady-state target cleavage rate", "setting": "[1]; [3]", "value": "0.0522 ± 0.0087"},
      {"measurement": "pre-steady-state target cleavage rate", "setting": "[1]; [4]", "value": "0.00502 ± 0.0021"},
      {"measurement": "pre-steady-state target cleavage rate", "setting": "[2]", "value": "0.0119 ± 0.0041"}
    ]},
    {"sequence": "UCCUGGAUCAGCUUGCAUAGUAUUAUAGUUA", "values": [
      {"measurement": "pre-steady-state target cleavage rate", "setting": "[1]; [3]", "value": "0.283 ± 0.022"},
      {"measurement": "pre-steady-state target cleavage rate", "setting": "[1]; [4]", "value": "0.00669 ± 0.0028"},
      {"measurement": "pre-steady-state target cleavage rate", "setting": "[2]", "value": "0.0796 ± 0.024"}
    ]},
    {"sequence": "UCCUGGAUCAGCUUGCAUUGUAUUAAGUUA", "values": [
      {"measurement": "pre-steady-state target cleavage rate", "setting": "[1]; [3]", "value": "0.142 ± 0.016"},
      {"measurement": "pre-steady-state target cleavage rate", "setting": "[1]; [4]", "value": "0.00356 ± 0.0025"},
      {"measurement": "pre-steady-state target cleavage rate", "setting": "[2]", "value": "0.00314 ± 0.0017"}
    ]},
    {"sequence": "UCCUGCUACAGCUUGCAUGUAUUUAGUUA", "values": [
      {"measurement": "pre-steady-state target cleavage rate", "setting": "[1]; [3]", "value": "0.104 ± 0.02"},
      {"measurement": "pre-steady-state target cleavage rate", "setting": "[1]; [4]", "value": "0.00362 ± 0.0023"},
      {"measurement": "pre-steady-state target cleavage rate", "setting": "[2]", "value": "0.00438 ± 0.0028"}
    ]},
    {"sequence": "UCCUGAUACAGCUUGCAUAGUAUUUAGUUA", "values": [
      {"measurement": "pre-steady-state target cleavage rate", "setting": "[1]; [3]", "value": "0.269 ± 0.02"},
      {"measurement": "pre-steady-state target cleavage rate", "setting": "[1]; [4]", "value": "0.00917 ± 0.0027"},
      {"measurement": "pre-steady-state target cleavage rate", "setting": "[2]", "value": "0.0427 ± 0.014"}
    ]},
    {"sequence": "UCCUGGUACAGCAUGCAUAGUAUUUAGAUA", "values": [
      {"measurement": "pre-steady-state target cleavage rate", "setting": "[1]; [3]", "value": "0.137 ± 0.025"},
      {"measurement": "pre-steady-state target cleavage rate", "setting": "[1]; [4]", "value": "0.00437 ± 0.0029"},
      {"measurement": "pre-steady-state target cleavage rate", "setting": "[2]", "value": "0.00412 ± 0.0025"}
    ]},
    {"sequence": "UCCUCGUACUGCUUGCAUAGUAUUUAGUUA", "values": [
      {"measurement": "pre-steady-state target cleavage rate", "setting": "[1]; [3]", "value": "0.264 ± 0.0097"},
      {"measurement": "pre-steady-state target cleavage rate", "setting": "[1]; [4]", "value": "0.00745 ± 0.0024"},
      {"measurement": "pre-steady-state target cleavage rate", "setting": "[2]", "value": "0.0721 ± 0.018"}
    ]}
  ]
}
